Drawing on PubChem BioAssay, this text covers composite z-score and z-score for 22 compounds.

Active and inactive are the calls of the source.

The subject of test [1] is XIP peptide (Xip251-270) binding. The test can be described thus: XIP fragment 251-270 binding compounds – biochemical, small-molecule microarray, fluorescence 635/667 nm, 0.1 µg/mL protein, primary screen (AID 1182). The conditions noted are these: fluorescent protein binding, 635 nm, higher = more signal, called active from +8 up or from −8 down.
Another test concerns XIP peptide (Xip251-270). Briefly: compounds binding XIP fragment 251-270 – biochemical, small-molecule microarray, fluorescence 635/667 nm, 0.5 µg/mL protein, primary screen (AID 1183). The conditions noted are these: fluorescence 635 nm, higher = more signal.
The nature of test [2]: blood-stage malaria parasite viability loss – strain 3D7, DAPI fluorescence, 100 nL, primary screen (AID 1184).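 Further: parasites grown inside human red blood cells in medium with human serum.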 The conditions noted are these: P. falciparum 3D7 growth, 3 d, higher = more signal.
For test [3], the target named is Homeobox protein Hox-A13 (Mus musculus) (UniProt Q62424). Briefly: disruptors of Hoxa13 oligonucleotide interaction – biochemical, fluorescence polarization, labeled oligonucleotide, primary screen (AID 1185). The conditions noted are these: Hoxa13:DNA binding, 15 min, higher = more signal, called active from +8 up or from −8 down.
Sequence of Homeobox protein Hox-A13 (Mus musculus) (Q62424 whole entry, looked up): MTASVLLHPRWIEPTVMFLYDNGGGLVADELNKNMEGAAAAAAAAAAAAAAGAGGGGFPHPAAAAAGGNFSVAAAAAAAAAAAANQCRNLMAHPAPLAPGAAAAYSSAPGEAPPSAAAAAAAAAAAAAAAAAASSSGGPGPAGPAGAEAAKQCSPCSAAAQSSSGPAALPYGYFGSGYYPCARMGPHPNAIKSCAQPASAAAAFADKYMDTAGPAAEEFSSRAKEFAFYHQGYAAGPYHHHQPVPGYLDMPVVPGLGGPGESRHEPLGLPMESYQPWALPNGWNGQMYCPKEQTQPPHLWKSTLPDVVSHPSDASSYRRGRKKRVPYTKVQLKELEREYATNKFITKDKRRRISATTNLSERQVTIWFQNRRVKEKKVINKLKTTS

For `CCOC(=O)NN=C1C[C@@H](O)[C@@H](O)[C@@H]2[C@@H]3C(=O)N(C4CCCCC4)C(=O)[C@@H]3CC[C@H]12`, the results for the composite z-score (in test [1]; in the test on XIP peptide (Xip251-270)) were 0.67 (inactive) and 0.485, respectively. For the same compound, the values for the z-score in test [2] and in test [3] were -1.68 and -1.77 (inactive), respectively.

For `COc1ccc(COC(=O)NN=C2C[C@@H](O)[C@@H](O)[C@@H]3[C@@H]4C(=O)N(Cc5ccc6c(c5)OCO6)C(=O)[C@@H]4CC[C@@H]23)cc1`, the composite z-score in test [1] is 0.361 (inactive); in the test on XIP peptide (Xip251-270), -0.239. The z-score in test [2] is 0.142; in test [3] it was 0.284 (inactive).

On to `CC(C)CON=C1C[C@@H](O)[C@@H](O)[C@@H]2[C@@H]3C(=O)N(Cc4ccccc4)C(=O)[C@@H]3CC[C@@H]12`, for which the values for the composite z-score (in test [1]; in the test with XIP peptide (Xip251-270)) were -0.347 (inactive) and -0.229, respectively. Further, the z-score is -0.388 in test [2] and -0.596 (inactive) in test [3].

Take `COc1ccc(O[C@H]2C=C[C@@H](c3ccccc3)O[C@@H]2COC(=O)CCC(C)=NOCC[C@@H]2C=C[C@H](OC(C)=O)[C@@H](COC(C)=O)O2)cc1`: the composite z-score was 0.543 (inactive) in test [1] and 0.0553 in the test with XIP peptide (Xip251-270). Besides, the figures for the z-score in test [2] and in test [3] were -0.703 and -4.08 (inactive), respectively.

As to `CC(C)(C)N1C(=O)[C@H]2[C@H]3[C@H](O)[C@H](O)CC(=NOCc4ccccc4)[C@@H]3CC[C@H]2C1=O`, the composite z-score was 0.691 (inactive) in test [1] and 0.779 in the test on XIP peptide (Xip251-270). Moreover, the z-score in test [2] was 0.281; in test [3], 1.12 (inactive).

With `CCOC(=O)CCN1C(=O)[C@H]2[C@H]3[C@H](O)[C@H](O)CC(=NOC[C@@H](O)COCc4ccco4)[C@@H]3CC[C@H]2C1=O`, the values for the composite z-score (in test [1]; in the test with XIP peptide (Xip251-270)) were -0.159 (inactive) and 0.807, respectively. Also, the z-score in test [2] is 1.93; in test [3], -0.692 (inactive).

With `COC(=O)C1=C(C)[C@@H](O)[C@@H](C)[C@H](c2c(OC)c(OC)c(C)c(OC)c2OC)O1`, the figures for the composite z-score (in test [1]; with XIP peptide (Xip251-270)) were -0.252 (inactive) and 0.562, respectively. Also, the z-score in test [2] was -0.717; in test [3] it was -0.388 (inactive).

For the compound `CO[C@@H]1COC(=O)CC=C[C@@H](C)[C@@H]2C=C[C@H](O)[C@@H](COC(=O)CCC[C@H]1C)O2`, the composite z-score in test [1] is 0.0426 (inactive); in the test on XIP peptide (Xip251-270), 0.152. Also, the results for the z-score in test [2] and in test [3] were 0.149 and -0.262 (inactive), respectively.

`C[C@@H](c1ccccc1)N1C(=O)[C@H]2[C@H]3[C@H](O)C=CC(=O)[C@@H]3CC[C@H]2C1=O`: the composite z-score was 0.146 (inactive) in test [1] and 0.014 in the test with XIP peptide (Xip251-270). Also, the z-score in test [2] was -0.173; in test [3], -0.308 (inactive).

Regarding `CO[C@H]1COC(=O)CC=C[C@H](C)[C@@H](NS(=O)(=O)c2ccc(C)cc2)COC(=O)CC=C[C@@H]1C`, the composite z-score is -0.116 (inactive) in test [1] and 0.0878 with XIP peptide (Xip251-270). The values for the z-score in test [2] and in test [3] were -0.648 and 1.31 (inactive), respectively.

As for `Cc1ccc(S(=O)(=O)N[C@@H]2COC(=O)[C@H](C)COC(=O)CC=C[C@H]2C)cc1`, the figures for the composite z-score (in test [1]; with XIP peptide (Xip251-270)) were -0.396 (inactive) and -0.152, respectively. Further, the values for the z-score in test [2] and in test [3] were -0.18 and -0.424 (inactive), respectively.

As to `CO[C@@H]1COC(=O)[C@H](C)NC(=O)[C@@H](C)COC(=O)CCC[C@H]1C`, the results for the composite z-score (in test [1]; in the test on XIP peptide (Xip251-270)) were 0.144 (inactive) and 0.652, respectively. Further, the z-score in test [2] is -0.0339; in test [3], -2.16 (inactive).

As to `COc1ccc(-c2ccc3c(n2)CCCN3CC(O)CN2CCCc3nc(C)c(C)cc32)cc1` (stereo not drawn), the composite z-score in test [1] is 2.32 (inactive); with XIP peptide (Xip251-270) it was 0.79. Besides, the z-score was 0.618 in test [2] and -9.12 (active) in test [3].

`CO[C@H]1COC(=O)[C@@H]2CCCN2C(=O)CC=C[C@@H](C)[C@H](OC)COC(=O)CC=C[C@@H]1C`: the composite z-score in test [1] is 0.371 (inactive); in the test on XIP peptide (Xip251-270), 0.298. Also, the z-score in test [2] is 0.372; in test [3], -0.346 (inactive).

Consider `O=C1[C@H]2[C@H]3[C@H](O)[C@H](O)CC(=NOCc4ccccc4)[C@H]3CC[C@H]2C(=O)N1C[C@@H]1CCCO1`, for which the composite z-score is -0.344 (inactive) in test [1] and 0.567 with XIP peptide (Xip251-270). Also, the z-score in test [2] is 0.319; in test [3] it was -1.68 (inactive).

In the case of `O=C1[C@H]2[C@H]3[C@H](O)[C@H](O)CC(=NOCc4ccccc4)[C@@H]3CC[C@H]2C(=O)N1C1CCCCC1`, the results for the composite z-score (in test [1]; in the test with XIP peptide (Xip251-270)) were -0.112 (inactive) and 0.0602, respectively. The z-score was -0.368 in test [2] and -5.72 (inactive) in test [3].

Consider `O=C1[C@H]2[C@H]3[C@H](O)[C@H](O)CC(=NOC[C@@H](O)COCc4ccco4)[C@@H]3CC[C@H]2C(=O)N1c1ccc(F)cc1F`, for which the values for the composite z-score (in test [1]; in the test with XIP peptide (Xip251-270)) were -0.233 (inactive) and -0.103, respectively. Moreover, the z-score in test [2] is -0.561; in test [3], -4.05 (inactive).

For the compound `CCOC(=O)[C@H](Cc1ccccc1)NC(=O)CCC1CC(OC(=O)NCc2ccc3c(c2)OCO3)CC2(CCCC(COC(=O)NCc3cccc(C(F)(F)F)c3)O2)O1` (stereo partly drawn), the composite z-score was 0.19 (inactive) in test [1] and 0.109 in the test on XIP peptide (Xip251-270). The z-score in test [2] is -2.01; in test [3] it was -0.531 (inactive).

Regarding `CCOC(=O)[C@H](Cc1ccccc1)NC(=O)CCC1CC(OC(=O)NCCc2ccc(F)cc2)CC2(CCCC(COC(=O)NCC(c3ccccc3)c3ccccc3)O2)O1` (stereo partly drawn), the composite z-score is -0.295 (inactive) in test [1] and 0.651 with XIP peptide (Xip251-270). Moreover, the z-score in test [2] was -1.39; in test [3], -4.95 (inactive).

Turning to `CCOC(=O)NN=C1C[C@@H](O)[C@@H](O)[C@@H]2[C@@H]3C(=O)N(CC)C(=O)[C@@H]3CC[C@@H]12`, the composite z-score is -0.359 (inactive) in test [1] and 0.482 in the test on XIP peptide (Xip251-270). For the same compound, the results for the z-score in test [2] and in test [3] were 0.518 and 0.443 (inactive), respectively.

Take `COC(=O)CC=C[C@H](C)[C@@H](OCc1ccccc1Br)C(C)C`: the composite z-score in test [1] was 0.864 (inactive); with XIP peptide (Xip251-270), -0.039. Further, the z-score in test [2] was -0.0811; in test [3] it was -0.388 (inactive).

As to `CC(CCC(=O)OC[C@H]1O[C@H](C#Cc2ccccc2)C=C[C@@H]1Oc1ccc(C)cc1)=NO[C@@H](C)c1cn([C@H](CO)Cc2ccccc2)nn1`, the composite z-score in test [1] was 0.692 (inactive); in the test on XIP peptide (Xip251-270), 0.54. The z-score in test [2] is -1.02; in test [3] it was -2.38 (inactive).
